# Data: the supplement of paper PMC7156485
# Values without a mark were called inactive.
# Tested on: TDF
# Test: H1.0 immunofluorescence intensity relative to DMSO (% of DMSO); higher = stronger H1.0 induction, active = 120 or more
# Conditions: concentration: 10 µM; 24 h
# How it was run: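 Six fields per well were imaged at ×10 after the cells were fixed in 3.7% formaldehyde and stained with a rabbit anti-H1.0 antibody, an AlexaFluor 647 secondary and DAPI. The HCC1569 and TDF cells had been plated at 800 per well in 384-well plates (RPMI, 10% FBS) and treated in triplicate with compounds at 10 µM for 24 h at 37 °C. The values are the median of replicates of H1.0 nuclear intensity or cell number, as percent of the plate control. Smoothing for positional effects was applied to HCC1569 data.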
# 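Also: TDF is a line of transformed human dermal fibroblasts of mesenchymal origin.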
row,Structure (SMILES),H1.0 immunofluorescence intensity
1,Br.C=CCN1CCc2c(cc(O)c(O)c2Br)C(c2ccccc2)C1 (stereo not drawn) [R(+)-6-Bromo-APB hydrobromide],89.7
2,Cc1onc(-c2ccccc2)c1C(=O)NC1C(=O)N2C1SC(C)(C)C2C(=O)[O-] (stereo not given) [Oxacillin],91.4
3,CCCCCC=CCC=CCC=CCC=CCCCC(=O)O [Arachidonic acid],101
4,C=CC1CN2CCC1CC2C(O)c1ccnc2ccc(OC)cc12.Cl.O (stereo not given),96.8
5,CC(=O)OCC1=C(C(=O)[O-])N2C(=O)C(NC(=O)CSc3ccncc3)C2SC1.[Na+] (stereo not given) [Cephapirin sodium],93.8
6,CC(=O)OC1C(=O)C2(C)C(O)CC3OCC3(OC(C)=O)C2C(OC(=O)c2ccccc2)C2(O)CC(OC(=O)C(O)C(NC(=O)c3ccccc3)c3ccccc3)C(C)=C1C2(C)C (stereo not given) [Taxol],174 (active)
7,CCC(=O)c1ccc2c(c1)N(CCCN(C)C)c1ccccc1S2.Cl [Propionylpromazine hydrochloride],104
8,O=C(Nc1ncc(-c2cc(C(F)F)nn2-c2c(Cl)cccc2Cl)s1)C1CC1,176 (active)
9,CC(C)(C)c1onc(OCP(=O)(O)O)c1CC(N)C(=O)O (stereo not given),91.2
10,C#CC1(O)CCC2C3CCC4=Cc5oncc5CC4(C)C3CCC21C (stereo not given) [Danazol],95.4
11,Oc1cccc(-c2nc(N3CCOCC3)c3oc4ncccc4c3n2)c1,88
12,CC(=O)O.NC(N)=NN=Cc1c(Cl)cccc1Cl [Guanabenz acetate],106
13,"CC(C)NCC(O)c1ccc(O)c(O)c1.Cl (single isomer, unassigned; (-)) [(-)-Isoproterenol hydrochloride]",89.5
14,CC1(C)CCC2(C(=O)O)CCC3(C)C(=CCC4C5(C)CCC(O)C(C)(C)C5CCC43C)C2C1 (stereo not given) [Oleanolic acid],101
15,CC1(C)C2CCC1(C(=O)O)C(=O)C2 (stereo not given) [Ketopinic acid],99.7
16,COc1ccc(-c2cc(=O)c3ccc(O)cc3o2)cc1 [Pratol],94
17,CC1CCC2(C(=O)O)CCC3(C)C(=CCC4C5(C)CC(O)C(O)C(C)(CO)C5CCC43C)C2C1C (stereo not given) [Asiatic acid],101
18,CC(C)C[C@H](NC(=O)C(O)[C@H](N)Cc1ccc([N+](=O)[O-])cc1)C(=O)O.Cl (stereo not given in full),95.3
19,CC(=O)NNC(=O)N1Cc2ccccc2Oc2ccc(Cl)cc21,91
20,Cc1ncc(Cl)cc1NCc1ccc(C(=O)N[C@@H](CC2CCCC2)C(=O)NC2CC2)s1,99.9
21,CC(C)n1cnc2c(NCc3ccccc3)nc(NCCCO)nc21 [Bohemine],100
22,"CCCCCCCCCCCCCCCCn1cc[n+](Cc2ccccc2)c1C.[I-] [eEF-2 Kinase Inhibitor, NH125]",152 (active)
23,O=C(OC1Cc2c(O)cc(O)cc2OC1c1cc(O)c(O)c(O)c1)c1cc(O)c(O)c(O)c1 (stereo not given) [Epigallocatechin gallate],94.8
24,CCN(CC)Cc1ccc(C(=O)N(CCc2ccccc2OC)[C@@H]2CCNC2)cc1.Cl.Cl,100
25,Cl.O=C1CC2(CCCC2)CC(=O)N1CCCCN1CCN(c2ncccn2)CC1 [Buspirone hydrochloride],94.3
